# Experiments:
# Experiment in all cases: yeast three-hybrid, YBZ-1, SC-Leu-His + 0.5 mM 3-AT, 4 days
# Conditions in all cases: tags: N-Gal4 AD-HA kept; label: inside an RPR1-promoter hybrid RNA with tandem MS2 sites; ssRNA
# PUM1 PUF domain R2-LWS = PUM1 PUF domain R2-LWS (Homo sapiens, UniProt Q14671 828-1176, N899L;Y900W;Q903S)
# In short: (§1)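 Sequencing with Illumina followed PCR amplification of the repeat regions from transformants grown four days on SC-Leu (input) or SC-Leu-His + 0.5 mM 3-AT (selection). The transformants were strain YBZ-1 with a LexA–MS2 coat fusion and a HIS3 reporter, carrying Pumilio-1 PUF domain libraries and matching RNA elements. The interaction score is the log change in variant frequency from input to selection, computed in log2 with a pseudocount of 1 for absent variants.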
# PUM1 PUF domain R8-RWG = PUM1 PUF domain R8-RWG (Homo sapiens, UniProt Q14671 828-1176, N1122R;Y1123W;Q1126G)
# In short: as §1
# PUM1 PUF domain R8-CHP = PUM1 PUF domain R8-CHP (Homo sapiens, UniProt Q14671 828-1176, N1122C;Y1123H;Q1126P)
# In short: as §1
# PUM1 PUF domain R4-ERC = PUM1 PUF domain R4-ERC (Homo sapiens, UniProt Q14671 828-1176, N971E;H972R;Q975C)
# In short: as §1
# PUM1 PUF domain R3-CPG = PUM1 PUF domain R3-CPG (Homo sapiens, UniProt Q14671 828-1176, R936P;Q939G)
# In short: as §1
# PUM1 PUF domain R8-RQR = PUM1 PUF domain R8-RQR (Homo sapiens, UniProt Q14671 828-1176, N1122R;Y1123Q;Q1126R)
# In short: as §1
# PUM1 PUF domain R1-KFR = PUM1 PUF domain R1-KFR (Homo sapiens, UniProt Q14671 828-1176, S863K;R864F;Q867R)
# In short: as §1
# PUM1 PUF domain R5-RNE = PUM1 PUF domain R5-RNE (Homo sapiens, UniProt Q14671 828-1176, C1007R;R1008N;Q1011E)
# In short: as §1
# PUM1 PUF domain R1-TVR = PUM1 PUF domain R1-TVR (Homo sapiens, UniProt Q14671 828-1176, S863T;R864V;Q867R)
# In short: as §1
# PUM1 PUF domain R7-QTR = PUM1 PUF domain R7-QTR (Homo sapiens, UniProt Q14671 828-1176, S1079Q;N1080T;E1083R)
# In short: as §1
sequence,measurement,setting,value
GGCUAGAACUAGUGGAUCCCCCGGCGCCCGGCGGCUCGAGCCCGGGUAAGUGUAAAUAGUCUGCAUGCCGCCGGGCGCCAUGCCUGCAGGUCGACUCUAGAAAACAUG,binding signal,PUM1 PUF domain R2-LWS,2.23 log2 enrichment (interaction score)
same,binding signal,PUM1 PUF domain R8-RWG,5.92 log2 enrichment (interaction score)
same,binding signal,PUM1 PUF domain R8-CHP,0.7 log2 enrichment (interaction score)
same,binding signal,PUM1 PUF domain R4-ERC,4.37 log2 enrichment (interaction score)
same,binding signal,PUM1 PUF domain R3-CPG,2.95 log2 enrichment (interaction score)
same,binding signal,PUM1 PUF domain R8-RQR,0.6 log2 enrichment (interaction score)
GGCUAGAACUAGUGGAUCCCCCGGCGCCCGGCGGCUCGAGCCCGGGUAAGUGUAAAGAGUCUGCAUGCCGCCGGGCGCCAUGCCUGCAGGUCGACUCUAGAAAACAUG,binding signal,PUM1 PUF domain R2-LWS,4.16 log2 enrichment (interaction score)
GGCUAGAACUAGUGGAUCCCCCGGCGCCCGGCGGCUCGAGCCCGGGUAAGUGUAAAUUGUCUGCAUGCCGCCGGGCGCCAUGCCUGCAGGUCGACUCUAGAAAACAUG,binding signal,PUM1 PUF domain R1-KFR,3.96 log2 enrichment (interaction score)
GGCUAGAACUAGUGGAUCCCCCGGCGCCCGGCGGCUCGAGCCCGGGUAAGUGUACAUAGUCUGCAUGCCGCCGGGCGCCAUGCCUGCAGGUCGACUCUAGAAAACAUG,binding signal,PUM1 PUF domain R4-ERC,0.16 log2 enrichment (interaction score)
GGCUAGAACUAGUGGAUCCCCCGGCGCCCGGCGGCUCGAGCCCGGGUAAGCGUAAAUAGUCUGCAUGCCGCCGGGCGCCAUGCCUGCAGGUCGACUCUAGAAAACAUG,binding signal,PUM1 PUF domain R8-RWG,6.94 log2 enrichment (interaction score)
same,binding signal,PUM1 PUF domain R8-CHP,2.6 log2 enrichment (interaction score)
same,binding signal,PUM1 PUF domain R8-RQR,3.05 log2 enrichment (interaction score)
GGCUAGAACUAGUGGAUCCCCCGGCGCCCGGCGGCUCGAGCCCGGGUAAGUGUUAAUAGUCUGCAUGCCGCCGGGCGCCAUGCCUGCAGGUCGACUCUAGAAAACAUG,binding signal,PUM1 PUF domain R5-RNE,3.73 log2 enrichment (interaction score)
GGCUAGAACUAGUGGAUCCCCCGGCGCCCGGCGGCUCGAGCCCGGGUAAGUGUCAAUAGUCUGCAUGCCGCCGGGCGCCAUGCCUGCAGGUCGACUCUAGAAAACAUG,binding signal,PUM1 PUF domain R5-RNE,2.14 log2 enrichment (interaction score)
GGCUAGAACUAGUGGAUCCCCCGGCGCCCGGCGGCUCGAGCCCGGGUAAGUGUAAAUCGUCUGCAUGCCGCCGGGCGCCAUGCCUGCAGGUCGACUCUAGAAAACAUG,binding signal,PUM1 PUF domain R1-TVR,3.55 log2 enrichment (interaction score)
GGCUAGAACUAGUGGAUCCCCCGGCGCCCGGCGGCUCGAGCCCGGGUAAGUUUAAAUAGUCUGCAUGCCGCCGGGCGCCAUGCCUGCAGGUCGACUCUAGAAAACAUG,binding signal,PUM1 PUF domain R7-QTR,2.39 log2 enrichment (interaction score)
GGCUAGAACUAGUGGAUCCCCCGGCGCCCGGCGGCUCGAGCCCGGGUAAGUGUAAAAAGUCUGCAUGCCGCCGGGCGCCAUGCCUGCAGGUCGACUCUAGAAAACAUG,binding signal,PUM1 PUF domain R2-LWS,7.72 log2 enrichment (interaction score)

# Reference: publication PMC8384837, “Expanding the binding specificity for RNA recognition by a PUF domain”
